Results published in the supplement of paper PMC10127200.
Where a name gives a salt, the structure may show the parent alone.

Tests used:
Experiment in all cases: Euclidean distance of Cell Painting phenotypic profile (signed KS, 77 features) to DMSO centroid (dimensionless distance); 5 or 10 uM (library dependent); higher = stronger phenotypic change vs DMSO (phenoactivity)
Conditions in all cases: 48 h
[1] = test system: 786-O
Procedure, shortened: (§1)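 At 10 or 5 uM, as set by the library, and 0.1% DMSO final, compounds were applied for 48 h to five cancer lines and one healthy fibroblast line. Stained cells were imaged confocally at 20X in 9 fields per well, and Harmony extracted 77 features scored as signed Kolmogorov-Smirnov statistics against vehicle wells on the same plate. Profiles underwent plate-position correction, correlation weighting and replicate averaging at the top dose. Phenoactivity is the Euclidean distance from each such profile to the median vehicle profile.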

[2] = test system: A549
Procedure, shortened: as §1

[3] = test system: DU145
Procedure, shortened: as §1

[4] = test system: FB
Procedure, shortened: as §1

[5] = test system: HEPG2
Procedure, shortened: as §1

[6] = test system: OVCAR4
Procedure, shortened: as §1

SMILES	Euclidean distance [1]	Euclidean distance [2]	Euclidean distance [3]	Euclidean distance [4]	Euclidean distance [5]	Euclidean distance [6]
CN(C)C[C@@H]1CCn2cc(c3ccccc32)C2=C(C(=O)NC2=O)c2cn(c3ccccc23)CCO1	3.81	3.95	4.1	3.89	3.22	4.42
O=c1cc(-c2ccc(O)cc2)oc2cc(O)cc(O)c12 [Apigenin]	1.18	0.946	1.17	1.39	1.73	1.32
CS(=O)(=O)N1CCN(Cc2cc3nc(-c4cccc5[nH]ncc45)nc(N4CCOCC4)c3s2)CC1	2.85	2.71	1.63	2.18	1.4	1.83
C[C@]12C=CC(=O)C=C1CC[C@@H]1[C@@H]2[C@@H](O)C[C@@]2(C)[C@H]1CC[C@]2(O)C(=O)CO [Prednisolone]	1.51	2.15	2.31	1.67	2.12	2.19
CC(C(=O)O)c1cccc(Oc2ccccc2)c1 (stereo not given) [Fenoprofen Calcium]	0.95	0.634	0.599	0.997	1.16	1.97
CN1CCCN=C1/C=C/c1cccs1 [Pyrantel Pamoate]	1.65	0.995	0.771	1.28	0.805	1.2
Nc1nccs1 [Aminothiazole]	0.905	1.79	2.14	1.92	0.971	1.9
CC(C)(C)C(=O)Oc1ccc(S(=O)(=O)Nc2ccccc2C(=O)NCC(=O)O)cc1 [Sivelestat (ONO-5046)]	0.847	0.693	0.861	1.16	0.614	0.797
C[C@@H](O)[C@H]1C(=O)N2C(C(=O)[O-])=C(SC3Cn4cnc[n+]4C3)[C@H](C)[C@H]12 (stereo not given in full) [Biapenem]	1.35	0.934	1.14	1.22	1.02	0.838
Cn1cc(-c2cnn3c(N)c(Br)c([C@@H]4CCCNC4)nc23)cn1	2.18	1.1	1.19	2.96	1.35	2.36
O=C(CCCN1CCN(c2ccccn2)CC1)c1ccc(F)cc1 [Azaperone]	0.919	0.568	0.729	0.828	0.758	1.09
Cc1c(Cn2c(C)nc3c(C(=O)O)cc(N4CCOCC4)cc32)cccc1C(F)(F)F	2.39	1.14	1.28	1.21	0.982	1.33
O=C1CC[C@@H](C(=O)N2CSC[C@H]2C(=O)O)N1 [Pidotimod]	1.14	0.696	0.731	0.833	0.84	0.854
COc1ccc(NS(=O)(=O)c2ccc(N)cc2)nn1 [Sulfamethoxypyridazine]	0.978	0.771	1.02	1.64	0.55	1.05
CSCC1CN(/N=C/c2ccc([N+](=O)[O-])o2)C(=O)O1 (stereo not given) [Nifuratel]	0.806	0.74	0.807	0.93	1.19	1.09
COc1ccc(-c2cnc3c(-c4cccc5ncccc45)cnn3c2)cc1	0.556	0.926	1.07	0.678	0.785	0.818
O=C1NC(=O)/C(=C/c2ccc3c(c2)OC(F)(F)O3)S1	1.35	1.7	1.51	1.44	1.13	0.892
CC(C)(S)[C@@H](N)C(=O)O [Penicillamine]	1.02	1.29	0.756	1.13	1.02	1.22
CCN(CC)CC(=O)Nc1c(C)cccc1C [Lidocaine hydrochloride]	0.709	0.8	0.919	0.862	0.656	1.35
Nc1ccc2cc3ccc(N)cc3nc2c1 [Proflavine]	3.98	3.75	4	4.15	4.17	4.45
NNc1nncc2ccccc12 [Hydralazine HCl]	1.33	1.23	0.857	1.33	0.411	0.975
COc1ccc(Cc2cnc(N)nc2N)cc1OC [Diaveridine]	0.784	1.57	1.59	1.23	0.387	1.42
Nc1cc(Cl)c(N=C2NCCN2)c(Cl)c1 [Apraclonidine HCl]	0.986	1.57	0.828	1.25	0.638	2
Cc1ccc(N(CC2=NCCN2)c2cccc(O)c2)cc1 [Phentolamine Mesylate]	1.55	0.595	0.949	1.19	1.72	1.1
Cc1cccc(C)c1NC(=O)c1cc(S(N)(=O)=O)c(Cl)cc1O [Xipamide]	1.51	0.665	0.648	1.08	0.576	1.08
Cc1ccc(S(=O)(=O)OCC(=O)Nc2ccc(C(=O)O)c(O)c2)cc1	1.33	1.22	1.04	0.948	0.793	1.47
CCCCOc1nc(N)c2c(n1)N(Cc1cccc(CN3CCCC3)c1)CC(=O)N2	1.32	0.517	0.661	0.941	0.589	1
O=C(NNc1nc2cc(F)ccc2n2cccc12)c1cnccn1	3.74	2.78	2.25	3.85	2.84	5.56
CC(C)(CO)[C@@H](O)C(=O)NCCCO [D panthenol]	1.37	0.791	0.819	1.14	0.659	1.64
CS(=O)(=O)CCC#N [Dapansutrile (OLT1177)]	0.937	0.857	2.91	0.633	0.92	1.45
